Screens (PubChem BioAssay)
Shown are actives, neighbours in structure and some others; about 8% of the full set was active somewhere.
Gal4-VP16 FLuc = counter-screen for ROR gamma inhibitors: Gal4-VP16 reporter; Drosophila S2 Gal4-VP16 UAS-luciferase, luminescence, 20 h; Potency, µM (top dose mostly 53.6 µM), for inactives: at the highest dose activity, negative = inhibition, usual class: inhibitors; 310,000 tested, 3.5% active;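 note: Gal4-VP16 expression switched on by copper sulfate through the metallothionein promoter; potency is the fitted concentration of half-maximal effect; nearly all actives have a fitted effect of over 50% in size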
RORgamma inh = blocks mouse ROR gamma transcriptional activity | P51450 | Drosophila S2 Gal4-RORgamma UAS-luciferase reporter, 20 h | Potency, µM (highest dose often 53.6 µM), for the others: at the highest dose activity change, negative = inhibition, usual class: inhibitors | 310,000 tested, 5.4% active | AID 2551; note: potency is the fitted concentration of half-maximal effect; nearly all actives have a fitted effect of over 60% in size
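Schneider cells (Drosophila), stable Gal4 DBD–ROR gamma + UAS-luc; 1 hr cmpd preincubation; Cu2+ induction 700 uM final; 20 hr ambient; luminescence.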
ELG1 repair inh = blocks ELG1-dependent DNA repair in HEK293T cells. HEK293T ELG1-luciferase reporter, luminescence, 16 h; DNA damage induced by 5-fluorouridine. AID 504467. Potency, µM (highest dose often 46.1 µM), for the others: top-dose activity change, negative = inhibition, most hits filed as inhibitors. 330,000 tested, 2.3% active; note: potency is the fitted concentration of half-maximal effect; nearly all actives have a fitted effect of over 55% in size
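Cells (2,000 per well) received 5-fluorouridine plus test compound or DMSO and were incubated 16 hr at 37 °C, 5% CO2. Luciferase activity was read by luminescence 30 min after ONE-Glo addition; signal suppression marked inhibition of damage-induced ELG1 function.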
TSHR antagonist = blocks TSH signaling through the human TSH receptor; TSHR-expressing cells, TSH-stimulated cAMP HTRF, 2 h; hits give low values; 330,000 tested, 0.2% active; activity change, negative = inhibition, % at 11.5 µM; P16473; AID 504810;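 active = activity change below a set negative limit, meaning inhibition stronger than a set level, cut at about -70% in these data; inconclusive = activity change between two set negative limits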
Target sequence (P16473 whole entry, looked up): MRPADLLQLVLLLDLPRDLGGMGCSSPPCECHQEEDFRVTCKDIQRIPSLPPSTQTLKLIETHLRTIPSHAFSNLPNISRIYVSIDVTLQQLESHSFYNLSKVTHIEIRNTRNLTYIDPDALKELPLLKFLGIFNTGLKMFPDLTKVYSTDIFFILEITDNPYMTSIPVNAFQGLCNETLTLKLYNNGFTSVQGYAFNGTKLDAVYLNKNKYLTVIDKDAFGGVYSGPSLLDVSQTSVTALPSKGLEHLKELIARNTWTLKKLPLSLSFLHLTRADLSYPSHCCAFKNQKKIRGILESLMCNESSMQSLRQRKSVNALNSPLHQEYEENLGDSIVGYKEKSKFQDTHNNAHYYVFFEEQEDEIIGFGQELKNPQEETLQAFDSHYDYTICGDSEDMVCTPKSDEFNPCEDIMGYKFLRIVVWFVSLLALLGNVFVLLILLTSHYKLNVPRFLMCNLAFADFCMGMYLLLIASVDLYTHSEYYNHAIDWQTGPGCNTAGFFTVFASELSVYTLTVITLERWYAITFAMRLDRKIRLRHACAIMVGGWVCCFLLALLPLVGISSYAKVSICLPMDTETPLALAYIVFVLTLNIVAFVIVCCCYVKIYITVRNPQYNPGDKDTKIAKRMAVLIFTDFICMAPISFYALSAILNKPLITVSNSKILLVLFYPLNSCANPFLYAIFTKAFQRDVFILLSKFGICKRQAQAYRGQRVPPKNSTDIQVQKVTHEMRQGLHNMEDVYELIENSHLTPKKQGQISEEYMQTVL
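Inhibition of cAMP made by TSHR-expressing cells under TSH stimulation (4nM final, EC80; 2 h, 37 deg C) is quantified with a one-step lysis HTRF kit, anti-cAMP cryptate versus cAMP-d2.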
FBPA coupling cs = counter-screen for Giardia aldolase inhibitors: coupling enzyme system | coupling enzyme system counterscreen, AmpLite Red fluorescence | activity change, negative = inhibition, % at 58.2 µM, hits read low | 290,000 tested, 0.67% active; in the data active = activity change below about -30%
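Activity here indicates interference with the coupling reaction, not aldolase inhibition. Compounds at 57.5 uM final met coupling enzymes for 10 min at RT; substrate and AmpLite Red detection followed, with a 525/598 nm fluorescence read after 20 min.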
The depositor's hits bear a star; ? = inconclusive; . = no result shown; ! = not confirmed by another sample; [ ] = remark or other dose. Unless noted, calls come from the whole dose curve; as a rule, active = well fitted curve in the direction sought with a large enough effect; inconclusive = small, poorly fitted or top-dose-only effect, or another doubt; inactive = no such curve, though single readings can be large; an effect the other way counts as inactive or inconclusive. % is set by controls: 0 for no effect and ±100 for the full control effect.

SMILES	Gal4-VP16 FLuc	RORgamma inh	ELG1 repair inh	TSHR antagonist	FBPA coupling cs
Clc1ccc(/C=C/c2nc3ccccc3[nH]2)cc1	7.08µM*	4.47µM*	?	-7.8	-6.7
O=S(=O)(CCN1CCOCC1)c1ccc(Oc2ccc(S(=O)(=O)CCN3CCOCC3)cc2)cc1	7.94µM*	?	?	0.2	-3.0
O=C(CN1CCOCC1)N/N=C/c1cccc2ccccc12	1.5%	9.2%	1.7%	-1.8	-0.3
O=C(c1ccccc1C(F)(F)F)N1CCN(S(=O)(=O)c2ccccc2)CC1	-5.4%	10.3%	20.6µM*	-0.7	4.1
CCCn1nc(C(=O)NNC(=O)c2cc(S(=O)(=O)NC)ccc2Br)c2ccccc2c1=O	.	.	8.2µM*	26.7	.
O=c1cc(-c2ccccc2Cl)oc2cccc(O)c12	-3.3%[96.6 µM]	27.0%[96.6 µM]	23.0%	13.4	0.9
COC(=O)COc1ccc(S(=O)(=O)NCc2ccncc2)cc1	2.82µM*	?	?	-22.8	-3.0
O=C(NNc1ncc(C(F)(F)F)cc1Cl)c1c(Cl)cccc1Cl	2.82µM*	0.891µM*	15.5%	-2.9	-1.6
COc1cccc2c1CCC1CC(=O)CC[C@@]21C (stereo partly specified)	-4.8%	17.3%	.	.	6.2
COCCNC(=O)c1ccc(Cl)c(S(=O)(=O)Nc2cccc(C)c2C)c1	-8.3%	8.8%	2.1%	27.5	.
COc1cc(OC)c(OC)cc1/C=N/NC(=S)NCC1CCCO1 (stereo unspecified)	14.1µM*	6.31µM*	18.4µM*	-18.6	-2.5
Cc1ccccc1-n1sc2cc(F)ccc2c1=O	2.82µM*	3.16µM*	?	?	4.2
O=C(CSc1cccc2cccnc12)NCc1ccco1	?	?	22.0%	-11.6	-12.3
O=C(NC(NNc1ccc([N+](=O)[O-])cc1)(C(F)(F)F)C(F)(F)F)c1ccc(Cl)cc1	?	15.8µM*	-11.4%	-19.1	-2.8
Cc1noc(C)c1C(=O)Nc1c(F)cc(F)cc1Br	-5.8%[0.365 µM]	0.2%	15.8%	4.6	0.6
CN(CC1CCCO1)S(=O)(=O)c1ccc(C(=O)Nc2ccc(S(N)(=O)=O)cc2)cc1 (stereo unspecified)	1.5%	30.9%	9.4%	-0.9	.
Cc1onc(-c2c(Cl)cccc2Cl)c1C(=O)c1c[nH]c(C(=O)NCC2CCCO2)c1 (stereo unspecified)	9.0%	34.1%	18.3µM*	-12.5	-2.8
c1ccc(-c2n[nH]c(-c3ccccn3)n2)cc1	1.12µM*	1.12µM*	?	26.5	1.7
CC(=O)NC(c1cc(Cl)c2cccnc2c1O)C(C)C (stereo unspecified)	.	.	-24.6%	-12.4	.
Clc1nssc1=Nc1ccc(Br)cc1	?	?	?	-29.9	2.4
CCC(C)C(=O)OC1CCC=C2C=CC(C)C(CCC3CC(O)CC(=O)O3)[C@@H]21 (stereo partly specified)	5.3%	10.1%	.	.	-0.1
C/C(=C\c1ccccc1)C(=O)Nc1nccs1	?	6.31µM*	?	-7.0	1.7
COc1ccc(-c2ccc(C3C4C=CCC(C)C4C(=O)N3Cc3ccccc3)c(F)c2)cc1 (stereo unspecified)	-2.7%	15.2%	.	.	-2.7
CCN(CC)C(=O)Cn1cc(S(=O)(=O)CC(=O)Nc2ccc(C(N)=O)cc2)c2ccccc21	-0.3%	-29.5%	2.6%	1.0	2.1
CN(C)C(=O)C1C2NC(=S)N(c3ccc(Cl)cc3)C1(C)Oc1ccc(Cl)cc12 (stereo unspecified)	?	10µM*	2.1%	8.0	-0.4
SMILES	Gal4-VP16 FLuc	RORgamma inh	ELG1 repair inh	TSHR antagonist	FBPA coupling cs
COc1ccc2nc(N3CCC(O)CC3)c(C#N)cc2c1	-6.3%	-22.2%	0.0%	4.5	-33.5*
Cc1cccc(N2CCN(C(=O)CCN3C(=S)NC(C)(C)CC3C)CC2)c1C (stereo unspecified)	?	4.47µM*	?	-2.1	-1.7
C=CCNC(=S)NCCCCC1NC(=S)N(CC=C)C1=O (stereo unspecified)	3.7%	?	13.8%	0.4	2.7
CCOC(=O)c1c(NC(=S)Nc2ccc(Cl)cc2)sc(C)c1C	-13.2%	-15.8%	?	6.9	1.6
Cc1snc(SCC(=O)N/N=C(\N)COc2cccc(C(F)(F)F)c2)c1C#N	6.31µM*	5.01µM*	4.8%	-2.6	0.2
CCOc1ccc(NC(=S)NC(=O)c2cccnc2)c([N+](=O)[O-])c1	17.8µM*	20µM*	15.9%	-7.2	-0.6
CC(=O)Nc1ccc(Nc2nc(C)c([N+](=O)[O-])c(N(C)c3ccccc3)n2)cc1	-2.3%	0.7%	20.6µM*	-6.9	0.4
CC(C)n1c(SCC(=O)NC2CCCCC2)nnc1-c1ccco1	-23.1%	3.8%	1.6%	17.0	-0.3
COc1ccc(/C=C(\NC(=O)c2ccccc2)C(=O)NCc2ccco2)cc1OC	-8.7%	-15.3%	9.8%	3.1	2.2
COc1ccc(Nc2nc(-c3cccs3)nc3ccccc23)cc1	-18.2%	?	?	35.6	1.0
COc1ccc(NC(C)=O)cc1NC(=O)C1CCCN1C(=O)c1cccs1 (stereo unspecified)	.	.	11.8%	1.3	.
COCCNC(=O)/C(C#N)=C/C=C/c1ccccc1[N+](=O)[O-]	-15.5%	12.6µM*	?	0.4	-4.5
Cc1ccccc1/C=N/NC(=O)Cc1ccc(Cl)cc1	5.9%	26.6%	-10.4%	-3.2	-8.4
COC(=O)N1CC=CC1(C)C(=O)NCc1ccc(C)o1 (stereo unspecified)	-8.2%	?	.	.	-8.0
Cc1cccc(C)c1N1C(=O)CC(N(O)c2ccccc2)C1=O (stereo unspecified)	-1.3%	11.2µM*	0.1%	2.3	1.5
O=C(Nc1ccccc1)Nc1cccc(NC(=O)Nc2ccccc2)c1F	1.8%	-2.3%	?	-1.3	-0.3
Cc1nc(SCc2nc3ccccc3[nH]2)c2oc3ccccc3c2n1	?	14.1µM*	18.4µM*	4.6	11.9
S=C(NCc1ccco1)Nc1ccc(N2CCOCC2)cc1	-3.0%	-12.5%	?	10.4	-3.7
CCOc1ccc(CN(C)CC(=O)NCc2ccc(F)cc2)cc1	8.4%	12.6%	-18.2%	4.7	0.3
Cc1n[nH]c(C)c1CCCCOc1ccccc1	?	15.8µM*	?	-9.8	-3.0
O=C(Nc1cccc(Cl)c1)C1C2CCC3C(CCC21)C3(Cl)Cl (stereo unspecified)	?	?	25.9µM*	-33.5	2.6
Cc1ccnc(Nc2nc(-c3ccc(O)cc3)cs2)c1	3.98µM*	3.16µM*	?	8.0	0.7
O=C(CSc1ccc2nnc(-c3ccc(F)cc3)n2n1)N1CCCc2ccccc21	-12.5%	-7.9%	18.4µM*	-11.0	5.9
COc1ccc(-c2c(-c3ccc(OCC(=O)NN)cc3O)n[nH]c2C(F)(F)F)cc1	4.47µM*	6.31µM*	-5.0%	-21.2	-8.0
COCCN(Cc1nc(-c2ccc(-c3ccccc3)cc2)oc1C)C(C)C	?	11.2µM*	?	9.4	0.7
S=C(Nc1ccc(Cl)cc1Cl)Nn1cnnc1	-5.3%	37.1%[10 µM]	0.5%	-9.5	0.8
